# Experimental data published in the OligoGym collection.
# Target: CDC42SE1
# Assay: pooled miR-30 sensor sort-seq; sequence = guide strand
# Settings: shRNA
# Also: reference of the scale not given here.
row,Sequence,sensor-assay potency score (higher = more potent)
1,TGCTCCATGGCCTATCTCGGTT,-1.52
2,ATCTCATCTGCTCCTGAACTGC,-1.52
3,TTTCTCTACCACACAGCAGCCC,-0.51
4,TTGGATCTCATCTGCTCCTGAA,-0.616
5,TCATCTGCTCCTGAACTGCACC,-1.23
6,TGAACTGCACCTGTCATGGCAA,-0.419
7,TGGGGTTTCTCTACCACACAGC,-1.01
8,TCATGGCAAGTCCATCTCCGGC,-1.88
9,TCTTCTTCTTCGGCTGGGGTTT,-1.24

# Target: CDCA7L
# Assay: as above
# Settings: shRNA
row,Sequence,sensor-assay potency score (higher = more potent)
1,TATACGGTGACGTCGTCTGTAC,-0.513
2,TAGACCTGCTTCTTCTAGGGGT,0.0946
3,TAAAAATTCTTCTTAGCTCTTC,0.664
4,TTTTCTAAGTCCTCTTCGGTGA,0.0411
5,TTCGGTGATATCCTCCACTGGC,0.00353
6,TAGTGAGTCAAAACTATCGCAG,-0.978
7,TAGCCTTATCTTCTTCTTCATC,-1.31
8,TATCATAGATTTTATCTCGAAC,-0.423
9,AAACTCTTCATCATCACTGGGG,0.515
10,TCGCACACCACAGCAACCCTGG,-0.788
11,TTCTGTATAAAAACACAACTGT,-0.22

# Target: CDCA8
# Assay: as above
# Settings: shRNA
row,Sequence,sensor-assay potency score (higher = more potent)
1,TTCACGGTCGAAGTCTTTCAGA,-1.11
2,TTGCTTGATTCGTATTTCCACT,-0.831
3,TTGGTCTTCAGTAAACAGGGAT,-0.3
4,TATCTGAGCCTAAACCTCCCGG,-0.819
5,TTCGTATTTCCACTTCACGGTC,-0.813
6,TTCATCTACCTGTATTACCTTT,-0.507
7,TATCATTTCATCTACCTGTATT,-1.16
8,TCTACCTGTATTACCTTTCGTG,-0.22
9,TTACCTTTCGTGTTTTGGCAGA,-0.552
10,TTTGCTGTCAGCAAGAGGGCTG,-0.00778
11,TAAACATAAAACACTGCTCCAC,-0.305

# Target: CDH19
# Assay: as above
# Settings: shRNA
row,Sequence,sensor-assay potency score (higher = more potent)
1,TTGTTCCAGACAACGCTCCTGG,-0.175
2,TTCATTGTCATTGATATCCGAA,0.271
3,TTTCTCAGGAAATAGAATCTGT,0.0652
4,TACTTGTAGTGATTGTACCATT,-0.931
5,TTAATTAATACACTTGTTGTTC,-0.144
6,TTGATATTGAACACTTTGCTCC,-0.145
7,TATTGGAATATATTCTCTCTGA,-0.596
8,TAGTCTGAATTACCTGACCAGA,-1.28
9,TTTTCCAGAATGAATTTCCTGA,-0.246
